The record followed here is PubChem BioAssay (Tox21).

Assay [1] is described as follows: qHTS assay to test for compound auto fluorescence at 535 nm (green) in HEK293 cells (AID 720680). In general terms: qHTS replaces the single test concentration by a dilution series.
A short description of assay [2]: qHTS assay to test for compound auto fluorescence at 460 nm (blue) in HEK293 cell free culture (AID 720681). Put shortly:
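Blue fluorescence (Ex 405/Em 460 nm, triamterene-equivalent) was read immediately after pin transfer of compound or DMSO into medium (DMEM, 10% FBS) without cells.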

The nature of assay [3]: qHTS assay to test for compound auto fluorescence at 590 nm (red) in HEK293 cell free culture (AID 720683). Put shortly:
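Red-channel autofluorescence of compounds in culture medium (DMEM, 10% FBS), no cells, measured at 540/590 nm. Rose Bengal sodium is the reference fluorophore for equivalence.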

Assay [4] is described as follows: qHTS assay to test for compound auto fluorescence at 590 nm (red) in HepG2 cell free culture (AID 720684). Put shortly: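 No cells present: MEM + 10% FBS only. Compound pinned in, red label read (540/590 nm). Activity = fluorescence equivalent to Rose Bengal sodium.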
Assay [5] can be described thus: qHTS assay to test for compound auto fluorescence at 460 nm (blue) in HepG2 cell free culture (AID 720685). Put shortly:
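Cell-free plates of MEM plus 10% FBS received 23 nL compound or DMSO vehicle; blue-channel (405/460 nm) intensity scored against triamterene as reference fluorophore.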

Assay [6] can be described thus: qHTS assay to test for compound auto fluorescence at 535 nm (green) in HepG2 cell free culture (AID 720686).
Assay [7] can be described thus: qHTS assay to test for compound auto fluorescence at 460 nm (blue) in HepG2 cells (AID 720687). The gist of the method: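 Blue-channel autofluorescence (Ex/Em 405/460 nm, triamterene-equivalent) was measured after 1 hr compound exposure at 37 C, 5% CO2. Cells were HepG2, plated overnight at 37 C in MEM plus 10% FBS.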
Assay [8] addresses Glucocorticoid receptor (Homo sapiens) (UniProt P04150). The assay can be described thus: qHTS assay to identify small molecule agonists of the glucocorticoid receptor (GR) signaling pathway (AID 720691; active means well fitted activation curve with a large enough effect in the signal ratio in the repeat runs, not every such curve was filed as active; the % refers to the signal ratio). Put shortly: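 Agonist-mode qHTS in HeLa cells stably expressing a glucocorticoid-response-element beta-lactamase reporter. Fluorescence intensity read with FRET substrate (2 h, room temperature) after 18 h compound treatment at 37 C.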

The target is the same in assay [9]. As to the kind of experiment: qHTS assay to identify small molecule antagonists of the glucocorticoid receptor (GR) signaling pathway (AID 720692; active means well fitted inhibition curve with a large enough effect in the signal ratio in the repeat runs, not every such curve was filed as active; the % refers to the signal ratio). The gist of the method:
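Inhibition of dexamethasone-driven (5 nM final) beta-lactamase expression was measured in GRE-reporter HeLa cells over 18 h at 37C. Fluorescence was read after 2 h with the B/G FRET substrate at room temperature.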

Assay [10] is described as follows: qHTS assay to identify small molecule antagonists of the glucocorticoid receptor (GR) signaling pathway - cell viability counter screen (AID 720693). Further: nearly all actives have a fitted effect of over 55% in size.
Assay [11] is described as follows: qHTS assay for identifying genotoxic compounds that show differential cytotoxicity against isogenic chicken DT40 cell lines with known DNA damage response pathways - wild type cell line (AID 743012). Further: nearly all actives have a fitted effect of over 60% in size. Further: potency means the concentration at half of the fitted maximal effect. Put shortly: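 Viability by ATP luminescence (CellTiter-Glo, 30 min RT) after 40 h compound treatment at 37 C/5% CO2, using 300 parental DNA repair-proficient DT40 cells per well.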

A short description of assay [12]: qHTS assay to identify small molecule antagonists of the androgen receptor (AR) signaling pathway - cell viability counter screen (AID 743033; further: nearly all actives have a fitted effect of over 45% in size).
The target in assay [13] is Androgen receptor (Homo sapiens) (UniProt P10275). As to the kind of experiment: qHTS assay to identify small molecule antagonists of the androgen receptor (AR) signaling pathway (AID 743035; active means well fitted inhibition curve with a large enough effect in the signal ratio in the repeat runs, not every such curve was filed as active; the % refers to the signal ratio). Put shortly:
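Antagonist mode: AR-bla HEK293 cells co-treated with test compounds and agonist R1881 for 16 h at 37C, 5% CO2. Beta-lactamase activity read as FRET fluorescence after 2 h room-temperature substrate loading.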

Assay [14] shares this target. As to the kind of experiment: qHTS assay to identify small molecule agonists of the androgen receptor (AR) signaling pathway (AID 743036; active means well fitted activation curve with a large enough effect in the signal ratio in the repeat runs, with a control signal flat, not every such curve was filed as active; the % refers to the signal ratio). Put shortly: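 Activation was read as beta-lactamase FRET signal from LiveBLAzer B/G substrate, added for 2 h at room temperature. Before that, GeneBLAzer AR-UAS-bla GripTite (HEK293) cells had 16 h compound exposure at 37C.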
Assay [15] shares this target. The assay can be described thus: qHTS assay to identify small molecule agonists of the androgen receptor (AR) signaling pathway using the MDA cell line (AID 743040; further: nearly all actives have a fitted effect of over 20% in size). Put shortly: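 Stable MMTV-luciferase reporter in MDA-kb2 cells; note the promoter carries GR as well as AR response elements. 16 h compound treatment, 37C, 0% CO2; ONE-Glo luminescence endpoint.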
A short description of assay [16]: qHTS assay to identify small molecule antagonists of the androgen receptor (AR) signaling pathway using the MDA cell line - cell viability counter screen (AID 743041; further: nearly all actives have a fitted effect of over 45% in size). Put shortly:
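Using the breast carcinoma line MDA-kb2 AR-luc, test chemicals were co-incubated with R1881 for 16 h; CellTiter-Fluor reagent, added at 15.5 h, provided a fluorescence measure of live cells.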

A short description of assay [17]: qHTS assay to identify small molecule antagonists of the thyroid receptor (TR) signaling pathway - cell viability counter screen (AID 743064). Further: nearly all actives have a fitted effect of over 50% in size. Put shortly:
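In-well cytotoxicity read by CellTiter-Fluor (30 min, 37 C) following 23.5 h exposure of GH3 cells bearing a TRE-luciferase sensor. Compounds were added alongside 1 nM (final) T3 to drive TR transactivation.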

Assay [18] in a line: qHTS assay for identifying genotoxic compounds that show differential cytotoxicity against isogenic chicken DT40 cell lines with known DNA damage response pathways - Rev3 mutant cell line (AID 743014). Further: nearly all actives have a fitted effect of over 55% in size. Further: potency means the concentration at half of the fitted maximal effect.
Assay [19] is described as follows: qHTS assay for identifying genotoxic compounds that show differential cytotoxicity against isogenic chicken DT40 cell lines with known DNA damage response pathways - Rad54/Ku70 mutant cell line (AID 743015). Further: nearly all actives have a fitted effect of over 60% in size. Further: potency means the concentration at half of the fitted maximal effect.

Inconclusive results are not listed. Active and inactive are the calls of the source. Unless noted, the call rests on the fitted dose curve; in most records, active means well fitted curve in the direction sought with a large enough effect in the repeat runs; inconclusive means weak or mixed curves; inactive means no such curve, though single readings can be large; an effect the other way counts as inactive or inconclusive.

Glucocorticoid receptor (Homo sapiens), sequence (P04150 whole entry, looked up): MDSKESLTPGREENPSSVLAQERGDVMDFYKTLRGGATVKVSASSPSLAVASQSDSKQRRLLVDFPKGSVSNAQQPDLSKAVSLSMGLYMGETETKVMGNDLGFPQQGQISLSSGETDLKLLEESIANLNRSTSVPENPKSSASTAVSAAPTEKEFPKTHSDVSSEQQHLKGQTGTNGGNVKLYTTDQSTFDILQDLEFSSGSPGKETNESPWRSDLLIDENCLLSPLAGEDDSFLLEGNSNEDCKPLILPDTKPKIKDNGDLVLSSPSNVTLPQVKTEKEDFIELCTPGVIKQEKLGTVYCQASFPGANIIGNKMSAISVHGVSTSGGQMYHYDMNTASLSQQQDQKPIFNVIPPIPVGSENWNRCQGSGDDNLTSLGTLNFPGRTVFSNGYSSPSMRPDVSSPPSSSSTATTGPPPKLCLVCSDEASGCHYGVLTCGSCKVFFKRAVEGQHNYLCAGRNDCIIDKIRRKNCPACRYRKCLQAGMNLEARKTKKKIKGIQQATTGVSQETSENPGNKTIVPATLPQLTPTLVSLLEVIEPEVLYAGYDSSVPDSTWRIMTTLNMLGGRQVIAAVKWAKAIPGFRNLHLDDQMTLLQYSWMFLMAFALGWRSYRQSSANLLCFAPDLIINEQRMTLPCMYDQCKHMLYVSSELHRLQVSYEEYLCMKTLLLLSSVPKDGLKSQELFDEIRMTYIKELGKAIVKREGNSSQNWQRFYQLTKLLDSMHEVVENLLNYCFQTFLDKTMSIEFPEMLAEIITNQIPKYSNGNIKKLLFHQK
Androgen receptor (Homo sapiens), sequence (P10275 whole entry, looked up): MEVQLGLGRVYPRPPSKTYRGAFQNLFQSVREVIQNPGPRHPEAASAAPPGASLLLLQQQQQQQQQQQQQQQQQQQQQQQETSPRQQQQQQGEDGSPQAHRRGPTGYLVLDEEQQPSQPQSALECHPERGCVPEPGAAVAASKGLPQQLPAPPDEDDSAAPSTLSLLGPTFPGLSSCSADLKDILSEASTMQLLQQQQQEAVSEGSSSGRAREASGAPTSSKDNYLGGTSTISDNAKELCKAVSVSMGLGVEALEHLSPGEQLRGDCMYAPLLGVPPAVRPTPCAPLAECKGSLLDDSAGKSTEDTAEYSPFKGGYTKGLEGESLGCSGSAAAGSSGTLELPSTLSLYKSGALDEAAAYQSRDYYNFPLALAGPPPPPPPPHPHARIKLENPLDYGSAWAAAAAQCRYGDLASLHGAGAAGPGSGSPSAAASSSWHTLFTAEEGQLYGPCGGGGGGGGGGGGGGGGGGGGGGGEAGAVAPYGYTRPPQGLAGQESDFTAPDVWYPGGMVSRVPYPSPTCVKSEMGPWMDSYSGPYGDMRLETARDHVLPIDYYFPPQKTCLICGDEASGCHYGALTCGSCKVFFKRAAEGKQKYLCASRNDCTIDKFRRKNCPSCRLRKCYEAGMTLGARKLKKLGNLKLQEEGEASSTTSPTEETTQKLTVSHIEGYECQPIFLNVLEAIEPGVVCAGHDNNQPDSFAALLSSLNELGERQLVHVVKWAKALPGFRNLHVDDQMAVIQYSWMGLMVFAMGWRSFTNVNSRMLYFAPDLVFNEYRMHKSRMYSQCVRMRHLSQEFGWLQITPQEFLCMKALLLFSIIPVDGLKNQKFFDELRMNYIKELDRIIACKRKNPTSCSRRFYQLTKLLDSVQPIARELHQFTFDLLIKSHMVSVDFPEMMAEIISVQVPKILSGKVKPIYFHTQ

Turning to `O=C(N[C@H]1CN2CCC1CC2)c1cc2ccoc2cn1`, the compound was called inactive in [1], in assay [2], in [3], in assay [4], in assay [5] and in assay [6]. The call in assay [7], in assay [8] and in assay [14] was inactive. In addition, the Potency result in assay [9], in assay [10], in assay [11], in [12], in assay [13] and in assay [15] was “inactive” each time. Besides, the Potency entry in assay [16] and in assay [17] was “inactive” each time.
Regarding `N#CCNCC#N`, the call in [1], in assay [2], in assay [3], in assay [4], in assay [5] and in assay [6] was inactive. In addition, the outcome in assay [7] was inactive. Also, the Potency entry in [10], in assay [18], in assay [19], in assay [12], in assay [16] and in [17] was “inactive” each time.
With `CN(C)CCc1ccc(O)cc1`, the compound was called inactive in assay [1], in [2], in [3], in assay [4], in assay [5] and in assay [6]. The call in [7] was inactive. Moreover, the Potency result in assay [10], in assay [11], in [18], in [19], in assay [16] and in assay [17] was “inactive” each time.
As to `CCC(=O)c1ccccc1`, the compound was called inactive in assay [1], in assay [2], in assay [3], in [4], in assay [5] and in assay [6]. Moreover, in assay [7], the call was inactive. In addition, the Potency result in [10], in [11], in assay [18], in [19], in assay [12] and in assay [13] was “inactive” in each case. Also, the Potency entry in assay [15], in assay [16] and in [17] was “inactive” in each case.
`CCC1(c2ccccc2)C(=O)NC(=O)NC1=O`: the result in [1], in assay [2], in assay [3], in assay [4], in assay [5] and in assay [6] was inactive. In assay [7], the outcome was inactive. Also, the Potency result in [10], in [11], in [18], in assay [19], in [12] and in assay [16] was “inactive” throughout. Moreover, the Potency entry in [17] is “inactive”.
Consider `CSc1ccc(C(=O)C(C)(C)N2CCOCC2)cc1`, for which the result in assay [1], in [2], in [3], in assay [4], in [5] and in assay [6] was inactive. For the same compound, the Potency entry in [10], in assay [12] and in [16] was “inactive” each time. The Potency in assay [11] is 48.6 µM (active); in [18] it was 68.6 µM (active); in assay [19], 48.6 µM (active).
For the compound `CN1CCN(C(=O)O[C@H]2c3nccnc3C(=O)N2c2ccc(Cl)cn2)CC1`, the result in assay [1], in assay [2], in assay [3], in [4], in assay [5] and in assay [6] was inactive. Further, the compound was called inactive in [7]. Also, the Potency result in assay [10], in assay [11], in assay [19], in [12], in assay [16] and in assay [17] was “inactive” each time.
Consider `Cc1ccccc1CO[C@@H]1C[C@@]2(C(C)C)CC[C@]1(C)O2`, for which the call in [1], in [2], in assay [3], in assay [4], in [5] and in [6] was inactive. Moreover, the result in [7] and in assay [14] was inactive. Moreover, the Potency entry in [10], in assay [12], in assay [13], in assay [15], in assay [16] and in assay [17] was “inactive” throughout. The results for the Potency in assay [11], in assay [18] and in [19] were 43.3 µM (active), 48.6 µM (active) and 54.5 µM (active), respectively.
For the compound `NC1=NC(=O)C(c2ccccc2)O1` (centres undefined), the outcome in assay [1], in assay [2], in assay [3], in [4], in [5] and in assay [6] was inactive. In addition, the compound was called inactive in assay [7] and in [8]. Besides, the Potency entry in assay [9], in assay [10], in [11], in assay [19], in assay [12] and in assay [16] was “inactive” in each case.
